The source made the active and inactive calls. Rule for the calls: active = hit-call score of the fitted dose curve at least 0.9, where 1 is the maximum; inactive = score below 0.9.

Aryl hydrocarbon receptor (Homo sapiens), sequence (P35869 whole entry, looked up): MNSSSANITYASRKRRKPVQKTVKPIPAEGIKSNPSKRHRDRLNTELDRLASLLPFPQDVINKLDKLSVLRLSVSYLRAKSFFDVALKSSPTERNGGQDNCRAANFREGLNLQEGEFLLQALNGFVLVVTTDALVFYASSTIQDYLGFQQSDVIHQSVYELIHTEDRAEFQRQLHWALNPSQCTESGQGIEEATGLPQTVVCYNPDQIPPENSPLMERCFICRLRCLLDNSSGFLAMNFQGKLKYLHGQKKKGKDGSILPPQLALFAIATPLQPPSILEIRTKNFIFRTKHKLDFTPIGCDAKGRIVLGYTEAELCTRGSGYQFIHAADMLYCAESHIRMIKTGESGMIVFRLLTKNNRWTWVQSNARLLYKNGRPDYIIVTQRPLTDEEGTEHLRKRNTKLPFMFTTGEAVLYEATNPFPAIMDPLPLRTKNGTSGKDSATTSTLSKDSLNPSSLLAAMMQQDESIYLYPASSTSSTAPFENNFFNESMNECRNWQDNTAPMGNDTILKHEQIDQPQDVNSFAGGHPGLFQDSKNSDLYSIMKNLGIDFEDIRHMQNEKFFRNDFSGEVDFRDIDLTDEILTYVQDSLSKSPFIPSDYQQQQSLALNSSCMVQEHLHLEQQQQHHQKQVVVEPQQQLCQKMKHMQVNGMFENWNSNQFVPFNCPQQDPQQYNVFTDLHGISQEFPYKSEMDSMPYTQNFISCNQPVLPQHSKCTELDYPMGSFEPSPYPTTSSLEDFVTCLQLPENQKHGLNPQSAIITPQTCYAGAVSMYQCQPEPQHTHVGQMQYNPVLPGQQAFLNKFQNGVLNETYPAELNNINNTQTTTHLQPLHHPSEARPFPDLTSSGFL

For the test, the target named is Aryl hydrocarbon receptor (Homo sapiens) (UniProt P35869). Briefly: ATG_Ahr_CIS: Attagene CIS-FACTORIAL HepG2 Assay for human Aryl Hydrocarbon Receptor (Ahr) (AID 2282930). To be noted: HepG2 AhR cis-factorial reporter transcription; actives raise or lower the signal. The method, then:
ATG_CIS is a cell-based, multiplexed-readout assay that uses HepG2, a human liver cell line, with measurements taken at 24 hours after chemical dosing in a 24-well plate.ATG_Ahr_CIS is one of 52 assay component(s) measured or calculated from the ATG_CIS assay. It is designed to make measurements of mRNA induction, a form of inducible reporter, as detected with fluorescence intensity signals by Reverse transcription polymerase chain reaction (RT-PCR) and Capillary electrophoresis technology.Data from the assay component ATG_Ahr_CIS was analyzed into 1 assay endpoint. This assay endpoint, ATG_Ahr_CIS, was analyzed with bidirectional fitting relative to DMSO as the negative control and baseline of activity. Using a type of inducible reporter, measures of mRNA for gain or loss-of-signal activity can be used to understand the reporter gene at the transcription factor-level as they relate to the gene AHR. Furthermore, this assay endpoint can be referred to as a primary readout, because this assay has produced multiple assay endpoints where this one serves a reporter gene function. To generalize the intended target to other relatable targets, this assay endpoint is annotated to the dna binding intended target family, where the subfamily is basic helix-loop-helix protein.
Human liver HepG2 cells are transiently transfected with multiple reporter transcription units (MRTUs) in 6-well plates using FuGene 6 reagent (Roche; 3 ml FuGene/1 mg DNA). The MRTU constructs are regulated by a cis-regulating element (promoter). […] A major difference between the CIS and TRANS system is that in CIS activities of endogenous TFs are measured, whereas the TRANS assay evaluates changes in activities of exogenous, chimeric NR-Gal4 proteins. […] At the end of 24 hour incubation, total RNA was isolated using TriZol reagent (Invitrogen). The isolated RNA is then reverse-transcribed using oligo(dT) primer and Mo-MLV reverse transcriptase (Invitrogen) with DNAse I (Ambion) treatment for 30 min. The one-tenth of the produced cDNA was amplified by PCR using Taq DNA polymerase (Invitrogen) and two reporter sequence-specific primers. The PCR products were fluorescently labeled by primer extension with 6-arboxyfluorescein (6-FAM) 5'-labeled reporter sequence-specific primer (2 min at 95 C, 20 s at 68 C and 10 min at 72 C) and these products were digested with 5U of HpaI (New England Biolabs) for 2h at 37 C. […] The raw capillary electrophoresis data was processed using Attagraph software (Attagene).
Turning to `CC(CC=O)CC(C)(C)C` (stereo not given), the outcome was inactive.
On the same count and under the same terms, in the case of `CCCc1ccc(O)c(OC)c1` it was “inactive”.
The same measure, in the same setting: in the case of `CCC1COC(=O)O1` (stereo not given) it was “inactive”; in that of `CC(=O)OC/C=C(/C)CCC=C(C)C`, “inactive”; in that of `CC1(C)[C@@H]2CC[C@@]1(C)C(=O)C2`, “inactive”.
`Nc1ccc(C(=O)O)cc1`: the call was inactive.
As for `CC1(C)CCC[C@]2(C)[C@H]3CC(=O)O[C@]3(C)CC[C@@H]12`, the compound was called inactive.
On the same count and under the same terms, the same measure for `CCCCCCCCCCCCCC(=O)OC(C)C`: “inactive”; for `CCCSSCCC`: “inactive”.
Turning to `[Cl][Sc]([Cl])[Cl]`, the AC50 (in general, the concentration giving half of the maximal activity seen) was 0.188 µM (active).
For the compound `O=C(Oc1ccccc1)c1ccccc1O`, the result was inactive.
For the compound `CC12CCC(CC1)C(C)(C)O2`, the compound was classed as inactive.
Still for that read-out and setting: in the case of `CC1=CCC(C(C)C)C=C1` (stereo not given) it was “inactive”; in that of `CC(=O)CC(=O)Nc1ccccc1C`, “inactive”.
The same measure, in the same setting: in the case of `CCCCC(CC)COS(=O)(=O)O` (stereo not given) it was “inactive”; in that of `CC(C)c1ccc2ncccc2c1`, “inactive”; in that of `CCCC1CCCC(=O)O1` (stereo not given), “inactive”.
On to `CC=C(C)C=CC=C(C)C`, for which the outcome was inactive.
Take `CCCCCCCCC(CO)CCCCCC` (stereo not given): the call was inactive.
Same read-out and setting: the same measure for `CCCCC1C(=O)N(c2ccccc2)N(c2ccccc2)C1=O`: “inactive”; for `CC1CC(=O)CC(C)(C)C1` (stereo not given): “inactive”; for `CCCCCC[C@@H](O)C/C=C\CCCCCCCC(=O)OCC(O)CO` (stereo not given in full): “inactive”.
Same read-out and setting: in the case of `CC(C)(C)NC(=O)[C@H]1CC[C@H]2[C@@H]3CC[C@H]4NC(=O)C=C[C@]4(C)[C@H]3CC[C@]12C` it was “inactive”.
Turning to `CN(C)c1ccc2nc3ccc(=[N+](C)C)cc-3sc2c1`, the AC50 is 5.2 µM (active).
Regarding `C[N+](C)(C)CCCNS(=O)(=O)C(F)(F)C(F)(F)C(F)(F)C(F)(F)C(F)(F)C(F)(F)C(F)(F)C(F)(F)F`, the call was inactive.
For the compound `Cc1ccc([N+](=O)[O-])cc1N`, the AC50 is 1.51 µM (active).
Take `CC1=CP(=O)(c2ccccc2)CC1` (stereo not given): the compound was classed as inactive.
Consider `C=CCCCCCCCCO`, for which the AC50 is 29.3 µM (active).
Consider `CC1=CC=C(C(C)C)CC1`, for which the compound was called inactive.
The same measure, in the same setting: in the case of `CC(C)CO` it was “inactive”.
In the case of `C=CC(=O)NCOCCCC`, the result was inactive.
On the same count and under the same terms, in the case of `Cc1c(C(=O)c2c[nH]n(C)c2=O)ccc(S(C)(=O)=O)c1C1=NOCC1` it was “inactive”; in that of `C1CCSC1`, “inactive”; in that of `CCOC(=O)OC(=O)OCC`, “inactive”.
For `Nc1ccc(Cl)c(N)c1`, the AC50 was 6.09 µM (active).
`COC(=O)C=Cc1ccccc1`: the result was inactive.
Still for that read-out and setting: the same measure for `CC1(C)CC(O)CC(C)(C)N1[O]`: “inactive”; for `CCCCCCCCCCCCc1ccc(O)cc1`: “inactive”.
Turning to `CCCCOCCOCCOC(C)=O`, the call was inactive.
Still for that read-out and setting: the same measure for `CC(C=O)c1ccccc1` (stereo not given): “inactive”.

Values taken from PubChem BioAssay (EPA / NIEHS).
